{"source": "paper PMC12136788", "binders": {"B1": {"name": "chr5:6669452:6669553:+|3pUTR|ENSG00000145545|unk|FALSE|unique (ssRNA)", "RNA": "GGGAGUUCUACAGUCCGACGAUCCAUCUCAUCUGGAGUUUUUAAAUGCCAUUUGUUUCAGUUGUCUUUAACAACAUAAUAAAUAGACUUUGCCAUUUAACAAGGUAGCUCAAAUUCUUUUACUAAUUGUUACAUCGAAACAUUCAACAGAGGAUUGAGCAUCA"}, "B2": {"name": "ENSG00000168615:stop:overlap|stop_codon|ENSG00000168615|stop_codon|NA|stop_codon (ssRNA)", "RNA": "GGGAGUUCUACAGUCCGACGAUCCUGGCCAGAAUACCCAAAAUAAUUGGCAGAUGUCAAAUUUGGCUUUCUGUGUUUAUUACUAGAGCAUAAACAUUUCUAGUUUUGUUUGAGUGUUUUACAGUCCUUUUUGGCAGUUAGGUACAACAGAGGAUUGAGCAUCA"}, "B3": {"name": "chr2:216672738:216672882:-|3pUTR|ENSG00000115461|msi1|FALSE|unique (ssRNA)", "RNA": "GGGAGUUCUACAGUCCGACGAUCUUCUCUUAGGCUUUUGUUUCUAUUUCAAACAUACUUUCUUGGUUUUCUAAUGGAGUAUAUAGUUUAGUCAUUUCACAGACUCUGGCCUCCUCUCCUGAAAUCCUUUUGGAUGGGGAAAGGCAACAGAGGAUUGAGCAUCA"}, "B4": {"name": "chr2:96185838:96185916:-|3pUTR|ENSG00000084090|msi1_unk|FALSE|overlapping (ssRNA)", "RNA": "GGGAGUUCUACAGUCCGACGAUCUGGGAGACUAAUCCUUUUAGAUAGUAGCUUUUUGAUGCUCAAAACAUCACAUUUAAAUUUAGUUUAAAAAUUUUUUAACUUUUGUGUCAAAUAGGAGUUGAGGAAUUGAGCAGGAUUCUACAACAGAGGAUUGAGCAUCA"}, "B5": {"name": "chr16:2708819:2708933:+|3pUTR|ENSG00000167977|unk|FALSE|unique (ssRNA)", "RNA": "GGGAGUUCUACAGUCCGACGAUCCUCUCUGGGGAGCUGCUGGCCGCUUAGCGUUGUUUGAUUUUUGACCUUGACAUAGUAGAUAGGCUUGUGGUUUUUUUAAUUUAAAGAUAUUAAGACUUAAUUCACUAAAAUUUAUUCUAACAACAGAGGAUUGAGCAUCA"}, "B6": {"name": "chr16:2708819:2708933:+|3pUTR|ENSG00000167977|unk|total|mutant (ssRNA)", "RNA": "B5 RNA with U48C, A49C, U76C, A77C, U79C, A80C, U83C, A84C"}, "B7": {"name": "chr10:98383567:98383797:-|three_prime_utr|ENSG00000119943|control|control|control (ssRNA)", "RNA": "GGGAGUUCUACAGUCCGACGAUCCCACCCCUGAAUUCCAAGUGCUCCAUUGGAUCAGCUUCCCAGGAAGUUCAGCUUCGGGUUAGUACAUAAGGCCACCACAAUGCUCAAGAAAUUAUUUUAGAAAAAACGUACGAGUUACAUCAACAGAGGAUUGAGCAUCA"}, "B8": {"name": "chr12:103777333:103777434:-|3pUTR|ENSG00000111696|msi1|total|mutant (ssRNA)", "RNA": "GGGAGUUCUACAGUCCGACGAUCUCCUGAACAUUUACGGGCUAUGCAUUGGGAACUGCAGGGGCACAGUGAUGGGCAAAGAUCCGCUGCUUCCAGAAGGCUGAUUUCGUGGGCUCCACAAUGGUAAAACGCUGCUGUGAGUGGCAACAGAGGAUUGAGCAUCA"}, "B9": {"name": "chr17:61865808:61865921:-|3pUTR|ENSG00000108506|unk|FALSE|unique (ssRNA)", "RNA": "GGGAGUUCUACAGUCCGACGAUCUUCUAUGAGAAUGAGUUUGUAGCUGUUUCAAAUCAUGAAGUGCAUAGUAUCACAUGUGAUAGAAUAUUUAUAACUUUUUAUUAGAUGCUUAAUGUUCAAUUAAGUAAUUUUGAUGUGAAACAACAGAGGAUUGAGCAUCA"}, "B10": {"name": "chr7:152122106:152122213:+|3pUTR|ENSG00000178234|unk|total|mutant (ssRNA)", "RNA": "GGGAGUUCUACAGUCCGACGAUCAGUGGUUUUUAUCUGAUCAGGAACUUGUCAUGAUUUCCUUUCUCCGACUUCACCGGAGACCGUGCUUUAAAAAAAAAAAAAACUUCUAUUAUUUGUUCCGUAUGUUGUAAGCCGAUCAUUCAACAGAGGAUUGAGCAUCA"}, "B11": {"name": "chr4:56502255:56502306:+|3pUTR|ENSG00000174780|msi1_unk|FALSE|overlapping (ssRNA)", "RNA": "GGGAGUUCUACAGUCCGACGAUCAUUUCAGCUGGAGUCUGAAGAUACUUGUUUCUGUUCAAGUCCCACUUUAAAUUAUGUCUUAGGAGACUGAAAGUGGAAUCUUCUGAGCAUUCCUAAAUAUCUGCUUAGAAAUAUCAUGUGCAACAGAGGAUUGAGCAUCA"}, "B12": {"name": "chr7:152122106:152122213:+|3pUTR|ENSG00000178234|unk|FALSE|unique (ssRNA)", "RNA": "B10 RNA with C67U, C68A, C76U, C77A, C83U, C84A, C121U, C122A, C135U, C136A"}, "B13": {"name": "chr11:101890673:101891278:-|three_prime_utr|ENSG00000187151|control|control|control (ssRNA)", "RNA": "GGGAGUUCUACAGUCCGACGAUCGUAAUGCAAGUUCUACAAUGAUAAUAUAUUAAAGAUUUUUAAAAGUUUAUCUUUUCACUUAGUGUUUCAAACAUAUUAGGCAAAAUUUAACUGUAGAUGGCAUUUAGAUGUUAUGAGUUUCAACAGAGGAUUGAGCAUCA"}, "B14": {"name": "chr5:160402147:160402258:-|3pUTR|ENSG00000164609|unk|FALSE|unique (ssRNA)", "RNA": "GGGAGUUCUACAGUCCGACGAUCAUGGUUUACAUUACCGUUUGUUUUCAUUGUGAUUGCCCCUAUGUAACAAUCAUGAAUAUUAGAUUUUUUAAAUUGUAGAAUAUCCUAAUAUUUAUAGCCAGCAGCUGUUACUUUGUUUGUCAACAGAGGAUUGAGCAUCA"}, "B15": {"name": "chr14:100278170:100278208:+|3pUTR|ENSG00000100811|msi1_unk|FALSE|overlapping (ssRNA)", "RNA": "GGGAGUUCUACAGUCCGACGAUCGCUAUCUUAAUUUUGGUUGUAUUCUUUGAUGUUAACACAUUUUGUAUAAUUGUAUCGUAUAGCUGUAUUGAAUCAUGUAGUAUCAAAUAUUAGAUGUGAUUUAAUAGUGUUAAUCAAUUUCAACAGAGGAUUGAGCAUCA"}, "B16": {"name": "chr21:14371318:14371404:-|3pUTR|ENSG00000155304|msi1_unk|total|mutant (ssRNA)", "RNA": "GGGAGUUCUACAGUCCGACGAUCUAUGAAUAACAAUCUGAAGUCUUUUCAUAAAAAAAAUUAAUAAACUUCCGUUGUACAUUCCGCCAGUGUUAUUUGAAGUAUGUAACUUUUAAAAUAUUAAGUGUCUUGUAUGAUCCGAAUCAACAGAGGAUUGAGCAUCA"}, "B17": {"name": "chr10:121957106:121957207:-|3pUTR|ENSG00000107672|msi1|FALSE|bound_elsewhere (ssRNA)", "RNA": "GGGAGUUCUACAGUCCGACGAUCUGUAUCGUACAUAUUGUAUGAUUCAACAUUUUUAAAGGCAGAUUGUUUUUAGUAAAAUGUAGCUUUUGAUAGUUAAUAAAUUUGUCAUGGUUGUCUUUGAUUAAAGGAAACUCACCGCCACAACAGAGGAUUGAGCAUCA"}}, "note": "Numbering of substitutions follows the chain as printed. The full ranking holds about 5,800 sequences; the median of “enrichment r” is about 0.68, and the highest 2% start at about 11. The list comes from a sample in which the highest values are over-represented; it also holds similar and randomly drawn sequences.", "data": [{"target": "T1, UNK ZnF1-6 (called full-length) (human, UniProt Q9C0B0 30-357)", "T1 sequence": "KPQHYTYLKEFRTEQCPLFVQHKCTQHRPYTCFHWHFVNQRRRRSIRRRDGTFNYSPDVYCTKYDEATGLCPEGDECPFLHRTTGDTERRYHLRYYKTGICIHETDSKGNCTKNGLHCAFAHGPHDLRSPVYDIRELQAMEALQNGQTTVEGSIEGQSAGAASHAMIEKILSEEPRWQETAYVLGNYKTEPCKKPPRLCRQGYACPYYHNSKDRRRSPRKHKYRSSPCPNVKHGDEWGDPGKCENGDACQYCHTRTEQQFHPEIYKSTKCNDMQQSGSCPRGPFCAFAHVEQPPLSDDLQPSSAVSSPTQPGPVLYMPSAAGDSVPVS", "test": "nsRBNS (natural sequence RNA bind-n-seq); RBNS binding buffer (assumed for nsRBNS): 25 mM Tris pH 7.5, 150 mM KCl, 3 mM MgCl2, 0.01% Triton X-100, 500 ug/ml BSA, 20 U/ml SUPERase-In, 4 C; UNK is unkempt and MSI1 is Musashi-1; names of the RNAs are library labels; protein concentration not given here; high values mean tight binding", "units": {"binding signal": "enrichment R"}, "values": [{"binder": "B1", "binding signal": 0.535}, {"binder": "B2", "binding signal": 0.532}, {"binder": "B3", "binding signal": 5.21}, {"binder": "B4", "binding signal": 27.5}, {"binder": "B5", "binding signal": 14.8}, {"binder": "B6", "binding signal": 2.05}, {"binder": "B7", "binding signal": 2.25}, {"binder": "B8", "binding signal": 0.856}, {"binder": "B9", "binding signal": 2.51}, {"binder": "B10", "binding signal": 0.949}, {"binder": "B11", "binding signal": 0.869}, {"binder": "B12", "binding signal": 35}, {"binder": "B13", "binding signal": 5.03}, {"binder": "B14", "binding signal": 5.04}, {"binder": "B15", "binding signal": 14.1}, {"binder": "B16", "binding signal": 0.702}, {"binder": "B17", "binding signal": 13.5}]}]}
